Screening results as filed in PubChem.
RE007 growth inh: less growth of the S. pombe RE007 Vpr strain; S. pombe RE007 Vpr strain, BacTiter-Glo ATP luminescence, 24 h; Potency, µM (highest dose often 92.2 µM), usual class: inhibitors; actives 0.21% (n = 360,000); AID 651644; active = well fitted falling curve with a large enough effect; inconclusive = small, poorly fitted or top-dose-only effect; inactive = no such curve, though single readings can be large or run the other way; note: nearly all actives have a fitted effect of over 50% in size
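Fission yeast RE007 carrying one integrated HIV-1 vpr copy, seeded at OD 0.01 in PMG+AL medium with 23 nL pinned compound. Grown 24 h at 30 degrees; viability read by BacTiter-Glo luminescence after 5 min.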
Pf growth 48h: P. falciparum growth inhibition at 48 hours (one generation); P. falciparum luciferase growth in erythrocytes, 48 h; Potency, µM (titrated, usually from 28.7 µM), hits mostly inhibitors; actives 5.9% (n = 310,000); AID 504832; active = well fitted inhibition curve with a large enough effect; inconclusive = small, poorly fitted or top-dose-only effect, or another doubt; inactive = no such curve, though single readings can be large or run the other way
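In quantitative HTS format, infected erythrocytes bearing luciferase-reporter parasites were treated for a single generation at 37 C. Luminescence after adding detection reagent served as the growth measure.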
Pf growth 96h: P. falciparum growth inhibition at 96 hour, primary screen for plastid delayed-death inhibitors; P. falciparum luciferase reporter growth, 96 h; Potency, µM (highest dose often 28.7 µM), hits mostly inhibitors; actives 6.9% (n = 320,000); AID 504834; active = well fitted inhibition curve with a large enough effect; inconclusive = small, poorly fitted or top-dose-only effect, or another doubt; inactive = no such curve, though single readings can be large or run the other way
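Two parasite generations (96 h, 37 C, 5% CO2) of compound exposure in infected erythrocytes (0.05% parasitemia, 2% hematocrit). Luciferase-reporter P. falciparum; decreased luminescence indicates inhibited growth, aimed at apicoplast-acting delayed death.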
NS1 inh: influenza NS1 inhibition | actives 0.4% (n = 270,000) | AID 2326 | Potency, µM (doses to about 46.1 µM); note: actives are rising curves; nearly all actives have a fitted effect of over 50% in size
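Recovery from NS1-induced slow growth read by OD600 in budding yeast switched to galactose assay medium (pH 6.0, -URA) at 1:100 dilution. Compound 23 nl per well; the matching strain lacking NS1 serves as control.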
SARS PLpro yeast: blocks SARS-CoV papain-like protease in a yeast assay | S. cerevisiae expressing SARS-CoV PLpro, growth rescue | Potency, µM (top dose mostly 32.9 µM), hits mostly activators | actives 0.19% (n = 330,000); note: nearly all actives have a fitted effect of over 55% in size
Of the large screens only hits and unclear results are named; the others gave an inactive call. Compounds with a hit are over-represented: about 9.5% of the library has one in this group of screens. Unless noted, calls come from the whole dose curve.

Cn1nnc(NC(=S)NC(=O)Cc2ccccc2)n1	Pf growth 96h 2.08µM
O=C(c1ccc(Cl)c(S(=O)(=O)N2CCCCC2)c1)N1CCCC(C(F)(F)F)C1 (stereo not given)	Pf growth 48h inconclusive, Pf growth 96h inconclusive (no result: NS1 inh)
COc1cc(OC)cc(C(=O)Nc2ccc(S(=O)(=O)N3CCOCC3)cc2)c1	Pf growth 48h inconclusive
CCC(=NC1CCN(Cc2ccccc2)CC1)c1c(O)[nH]c(=O)[nH]c1=O	Pf growth 48h inconclusive, Pf growth 96h 5.2µM
COc1ccc(-c2cccc(NS(=O)(=O)c3cc([N+](=O)[O-])c(C)c([N+](=O)[O-])c3)c2)nn1	none (no result: NS1 inh)
COCC(C)NC(=O)c1ccccc1OC(C)=O (stereo not given)	none (no result: Pf growth 96h)
CCOC(=O)CC1C(=O)NCCN1Cc1ccc(OC)c(OC)c1 (stereo not given)	Pf growth 96h 10.4µM
CC(C)(C)CC(C)(C)c1ccc(OCCO)cc1	Pf growth 96h inconclusive (no result: RE007 growth inh, NS1 inh, SARS PLpro yeast)
CCn1c(SCC(=O)Nc2ccc3c(c2)OCO3)nc2c1c(=O)n(C)c(=O)n2C	Pf growth 96h inconclusive
COc1ccc(-c2cc(-c3ccc(OC)cc3)[nH]n2)cc1	none (no result: Pf growth 48h)
COc1ccc(CN2CCNC(=O)C2CC(=O)NCCC2=CCCCC2)cc1OC (stereo not given)	Pf growth 96h 10.4µM
Cc1cc(=O)c(C(=O)O)nn1-c1cccc(C(F)(F)F)c1	none
CN(Cc1nc2ccccc2c(=O)[nH]1)C(=O)c1cc(C2CC2)nn1-c1ccccc1	Pf growth 48h inconclusive, Pf growth 96h inconclusive (no result: NS1 inh, SARS PLpro yeast)
COC(=O)C1=C(C)NC2=C(C(=O)CC(C)(C)C2)C1c1cn(Cc2ccc(Br)cc2)nc1-c1ccccc1 (stereo not given)	Pf growth 48h 13.1µM, Pf growth 96h inconclusive, NS1 inh inconclusive
CCn1c(=O)c2cc(C(=O)NCC(OC)OC)sc2c2ccccc21	Pf growth 96h 1.47µM
CC(C)CNC(=O)COc1ccc(Sc2ccc(OCC(=O)NCC(C)C)cc2)cc1	Pf growth 48h inconclusive, Pf growth 96h inconclusive
NC(=S)N/N=C/c1ncc(C(F)(F)F)cc1Cl	Pf growth 48h 1.5µM, Pf growth 96h 3.3µM
CC(Nc1cc(N2CCN(C(=O)C(C)(C)C)CC2)ccc1[N+](=O)[O-])c1ccccc1 (stereo not given)	Pf growth 48h 8.28µM, Pf growth 96h 2.08µM
CC(Nc1cc(N2CCNCC2)ccc1[N+](=O)[O-])c1ccccc1 (stereo not given)	NS1 inh inconclusive
O=C(Cn1c(=O)oc2cc(S(=O)(=O)N3CCCC3)ccc21)NCc1ccc(F)cc1	Pf growth 96h 6.57µM (no result: Pf growth 48h)
COC(=O)C1=C(C)NC2=C(C(=O)CC(C)(C)C2)C1c1cccc(C)n1 (stereo not given)	Pf growth 96h inconclusive
c1ccc(CO[C@H]2NCCN2Cc2ccccc2)cc1	none (no result: RE007 growth inh, Pf growth 48h, Pf growth 96h, SARS PLpro yeast)
Cc1ccc(S(=O)(=O)NC(=O)C2(C)CCN2C(=O)Cc2ccc(Cl)cc2Cl)nc1 (stereo not given)	none (no result: Pf growth 48h, Pf growth 96h, NS1 inh, SARS PLpro yeast)
CCOC(=O)C1=C(C)N=C2SC(C)C(=O)N2C1c1ccccc1 (stereo not given)	Pf growth 48h inconclusive
Cc1ccsc1/C=N/NC(=O)C(O)c1ccccc1 (stereo not given)	none (no result: SARS PLpro yeast)
COc1cc(OC)cc(C(=O)NCCNC(=O)c2ccccn2)c1	none
CC(=O)n1cc([C@@H]2C=C(C(=O)N3CCN(Cc4ccc5c(c4)OCO5)CC3)O[C@H](OCCCCO)C2)c2ccccc21	Pf growth 48h inconclusive, Pf growth 96h 12µM
Cc1nc2ncnn2c(N2CCCC(C(=O)Nc3ccc4c(c3)CCC4)C2)c1C (stereo not given)	Pf growth 48h 5.22µM
O=C1CN(C(=O)CSc2nnnn2C2CC2)c2ccccc2N1	Pf growth 48h inconclusive, Pf growth 96h inconclusive (no result: NS1 inh)
CCOC(=O)C1=C(C)N=C2SC(CC)C(=O)N2C1c1cccc(F)c1 (stereo not given)	Pf growth 96h 10.4µM
Cc1ccccc1S(=O)(=O)Cc1ccc(C(=O)N2CC(C)CC(C)C2)o1 (stereo not given)	Pf growth 96h 16.5µM (no result: Pf growth 48h)
CC(C)(C)c1cc(CCC(=O)NCc2cccnc2)cc(C(C)(C)C)c1O	none
CCc1cccc(NC(=O)Cn2c(=O)oc3cc(S(=O)(=O)N4CCOCC4)ccc32)c1	Pf growth 96h inconclusive, NS1 inh inconclusive (no result: Pf growth 48h)
CC(C)[C@@H]1Cc2[nH][nH]c(=O)c2[C@H](C(C)C)O1	none (no result: Pf growth 48h, Pf growth 96h, NS1 inh, SARS PLpro yeast)
C[C@H](CO)N1C[C@H](C)[C@@H](CN(C)C(=O)Nc2ccc3c(c2)OCO3)Oc2ccc(NC(=O)Nc3ccc4c(c3)OCO4)cc2C1=O	none (no result: Pf growth 48h, Pf growth 96h, NS1 inh)
COC(=O)[C@@]1(Cc2ccc(F)cc2)[C@H]2c3cc(C(=O)N(C)C)n(Cc4c(CO)[nH]cc(C)c4=O)c3C[C@H]2CN1C(=O)c1ccccc1	Pf growth 48h 1.3µM, Pf growth 96h 1.9µM
COc1ccc(CN(CCN(C)C)Cc2ccccc2)c(OC)c1	Pf growth 48h 13.1µM (no result: Pf growth 96h)
O=C(Cn1c(=O)oc2cc(S(=O)(=O)N3CCCC3)ccc21)N1CCN(c2ccccn2)CC1	Pf growth 96h 11.7µM
Cc1c(C(=O)O)oc2ccc(S(=O)(=O)NCc3ccc4c(c3)OCO4)cc12	Pf growth 96h 5.86µM
Cc1c(C(=O)NCc2ccc3c(c2)OCO3)oc2ccc(S(=O)(=O)N3CCCC3)cc12	Pf growth 48h 11.7µM, Pf growth 96h inconclusive
O=C(N/N=C/c1ccc([N+](=O)[O-])s1)c1ccccc1	Pf growth 48h inconclusive (no result: NS1 inh)
Cc1ccnn1CC(=O)N/N=C/c1ccc([N+](=O)[O-])s1	Pf growth 48h inconclusive, Pf growth 96h 7.38µM
CC(C)(C)c1cc(CCC(=O)NCc2ccccn2)cc(C(C)(C)C)c1O	Pf growth 48h inconclusive, Pf growth 96h 12µM
O=C(CCc1ccccc1)NNC(=O)c1ccccc1Cl	Pf growth 48h inconclusive, Pf growth 96h 2.9µM
COc1ccc(C(=O)Cn2c(NCCO)nc3ccccc32)cc1OC	none
CCCn1c(SCC(=O)N2CCCC2)nc2c1c(=O)n(C)c(=O)n2C	Pf growth 96h 1.2µM
COc1ccc(OCCn2c(C)c(/C=N/n3cnnc3)c3ccccc32)cc1	Pf growth 48h inconclusive, Pf growth 96h 12µM
O=CN1CCN(C(=O)c2ccc(-c3nc4ccccc4s3)s2)CC1	none (no result: NS1 inh)
O=C(NCCC(=O)N1CCN(S(=O)(=O)c2ccccc2Cl)CC1)Nc1ccccc1	Pf growth 48h inconclusive, Pf growth 96h inconclusive (no result: NS1 inh)
COC(=O)CCCC1=CC2=CC(=O)C(C)(OC(=O)c3cccs3)C(=O)C2=CN1Cc1ccccc1 (stereo not given)	Pf growth 48h 13.1µM, Pf growth 96h inconclusive, NS1 inh inconclusive
